# About 7,900 targets were measured; listed, in parts, are those with a hit and a random draw of the rest. About 0.6% of all pairs of compound and target were hits. Unmarked numbers belong to inactive results.
# Tests used:
# Test in all cases: log2 fold change, soluble protein after heating vs DMSO (PISA); higher = thermal stabilisation; K562 cells, 10 uM, 30 min; active = over 0.2 and 3.5 SD of the protein, either way, in both replicates (recomputed)
# erlotinib = compound: C#Cc1cccc(Nc2ncnc3cc(OCCOC)c(OCCOC)cc23)c1 [erlotinib]
# Method in brief: (§1)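 Quantification of soluble protein used TMTpro 16plex LC-MS/MS, with channel sums equalised. Samples were the supernatant after 21,000xg for 90 min of pooled aliquots from K562 cells (2×10^6 cells/mL) treated with 10 μM compound for 30 min, heated for 3 min over 48°C-58°C, and extracted in PBS with 0.5% NP-40 at 4°C. Values, from duplicates, describe thermal stability against control samples on a log2 fold-change scale.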
# [1] = compound: C/C(=N\NC(=O)C1=CC(=CC=C1)S(=O)(=O)N2CCOCC2)/C3=C(C=CC(=C3)Cl)O
# Method in brief: as §1
# [2] = compound: C1=CC(=C(C=C1Cl)C2=NC3=NC=CN=C3C(=N2)NC4=CC=NC=C4)F
# Method in brief: as §1
# [3] = compound: C1=CC(=CC=C1C2=NC3=C(N2)C=C(C=C3)C(=O)N)OC4=CC=C(C=C4)Cl
# Method in brief: as §1
# [4] = compound: C1=CC2=C(C=CC(=C2)/C=C\3/C(=O)NC(=NCC4=CC=CS4)S3)N=C1
# Method in brief: as §1
# [5] = compound: C1=CC2=NC=CN=C2C=C1/C=C/3\C(=O)NC(=O)S3
# Method in brief: as §1
# [6] = compound: C1=CC=C2C(=C1)C3=NNC4=CC=CC(=C43)C2=O
# Method in brief: as §1
# [7] = compound: C1CCN(C1)C(=O)NC2=CC=CC(=C2)NC3=NC=C(C(=N3)NCCC4=CN=CN4)Br
# Method in brief: as §1
# [8] = compound: C1CN(CCC1(CC2=CC=C(C=C2)Cl)N)C3=NC=NC4=C3C=CN4
# Method in brief: as §1
# [9] = compound: C1=CC=C(C=C1)C2=NC(=C(N2)C3=CC=NC=C3)C4=CC(=C(C=C4)Cl)O
# Method in brief: as §1
# Sequence of UniProt Q02224 (Q02224 whole entry, looked up): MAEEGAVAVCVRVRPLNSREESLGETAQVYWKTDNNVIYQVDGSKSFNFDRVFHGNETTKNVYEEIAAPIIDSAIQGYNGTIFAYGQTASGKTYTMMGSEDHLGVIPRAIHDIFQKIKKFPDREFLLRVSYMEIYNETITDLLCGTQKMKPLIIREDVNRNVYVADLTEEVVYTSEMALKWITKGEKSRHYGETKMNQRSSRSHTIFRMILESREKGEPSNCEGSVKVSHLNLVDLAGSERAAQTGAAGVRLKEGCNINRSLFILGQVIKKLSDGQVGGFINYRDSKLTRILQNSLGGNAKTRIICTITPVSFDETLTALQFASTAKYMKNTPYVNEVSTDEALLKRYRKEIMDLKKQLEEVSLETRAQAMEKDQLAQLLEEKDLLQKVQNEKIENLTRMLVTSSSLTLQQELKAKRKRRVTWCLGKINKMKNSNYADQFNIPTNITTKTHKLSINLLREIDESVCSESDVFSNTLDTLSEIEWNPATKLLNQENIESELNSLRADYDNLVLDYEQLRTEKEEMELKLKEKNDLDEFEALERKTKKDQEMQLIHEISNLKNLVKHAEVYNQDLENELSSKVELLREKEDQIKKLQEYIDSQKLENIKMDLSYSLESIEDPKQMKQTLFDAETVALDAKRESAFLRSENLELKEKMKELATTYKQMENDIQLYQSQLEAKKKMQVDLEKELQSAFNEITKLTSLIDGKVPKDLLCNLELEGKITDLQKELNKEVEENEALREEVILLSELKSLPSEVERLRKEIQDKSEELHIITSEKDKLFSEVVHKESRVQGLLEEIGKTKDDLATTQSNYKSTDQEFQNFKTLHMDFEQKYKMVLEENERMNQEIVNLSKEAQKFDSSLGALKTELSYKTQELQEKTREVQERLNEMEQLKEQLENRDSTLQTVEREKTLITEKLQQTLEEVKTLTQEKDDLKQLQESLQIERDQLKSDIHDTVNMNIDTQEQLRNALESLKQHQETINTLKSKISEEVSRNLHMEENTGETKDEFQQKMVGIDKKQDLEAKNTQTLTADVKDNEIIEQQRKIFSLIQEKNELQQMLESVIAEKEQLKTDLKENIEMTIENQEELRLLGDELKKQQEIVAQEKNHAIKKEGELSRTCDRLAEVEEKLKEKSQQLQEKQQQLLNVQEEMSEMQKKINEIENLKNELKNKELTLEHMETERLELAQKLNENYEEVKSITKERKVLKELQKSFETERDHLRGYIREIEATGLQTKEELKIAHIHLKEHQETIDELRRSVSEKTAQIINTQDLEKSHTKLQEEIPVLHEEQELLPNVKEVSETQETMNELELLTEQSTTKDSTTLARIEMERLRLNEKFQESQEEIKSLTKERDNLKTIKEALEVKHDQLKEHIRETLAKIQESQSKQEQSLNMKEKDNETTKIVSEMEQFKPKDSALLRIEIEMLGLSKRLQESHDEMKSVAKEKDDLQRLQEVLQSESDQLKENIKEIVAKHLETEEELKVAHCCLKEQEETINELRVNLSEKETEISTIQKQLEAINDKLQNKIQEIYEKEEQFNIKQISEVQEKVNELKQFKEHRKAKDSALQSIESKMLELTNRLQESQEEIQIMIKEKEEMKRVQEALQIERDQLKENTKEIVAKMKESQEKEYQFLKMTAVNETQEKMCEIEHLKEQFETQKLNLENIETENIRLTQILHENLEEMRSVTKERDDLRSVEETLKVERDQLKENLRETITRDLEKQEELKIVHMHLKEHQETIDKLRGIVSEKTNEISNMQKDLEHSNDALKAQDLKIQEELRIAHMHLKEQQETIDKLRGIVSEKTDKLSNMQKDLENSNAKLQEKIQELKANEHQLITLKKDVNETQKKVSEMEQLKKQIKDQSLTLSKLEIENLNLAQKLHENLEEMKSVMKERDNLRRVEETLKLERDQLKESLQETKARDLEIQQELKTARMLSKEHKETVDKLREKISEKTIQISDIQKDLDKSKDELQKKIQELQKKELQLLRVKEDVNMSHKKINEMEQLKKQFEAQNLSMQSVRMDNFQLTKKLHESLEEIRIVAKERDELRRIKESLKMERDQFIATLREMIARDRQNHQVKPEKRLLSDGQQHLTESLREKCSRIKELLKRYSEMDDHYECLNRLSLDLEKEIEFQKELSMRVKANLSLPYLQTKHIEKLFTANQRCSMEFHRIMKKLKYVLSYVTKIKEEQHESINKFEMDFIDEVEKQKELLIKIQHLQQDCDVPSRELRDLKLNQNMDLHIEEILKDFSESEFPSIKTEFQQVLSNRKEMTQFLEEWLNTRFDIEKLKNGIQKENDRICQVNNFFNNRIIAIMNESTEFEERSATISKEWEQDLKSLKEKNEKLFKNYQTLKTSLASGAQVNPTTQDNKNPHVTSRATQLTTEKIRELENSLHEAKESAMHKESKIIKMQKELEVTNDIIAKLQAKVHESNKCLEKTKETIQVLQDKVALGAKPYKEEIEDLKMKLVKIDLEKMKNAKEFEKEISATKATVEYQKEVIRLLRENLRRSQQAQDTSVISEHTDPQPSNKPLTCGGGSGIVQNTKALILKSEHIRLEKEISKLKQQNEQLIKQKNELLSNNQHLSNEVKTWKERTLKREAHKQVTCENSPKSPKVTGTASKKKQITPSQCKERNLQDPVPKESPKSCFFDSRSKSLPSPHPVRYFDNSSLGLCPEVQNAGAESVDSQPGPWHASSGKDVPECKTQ
# Sequence of UniProt P35790 (P35790 whole entry, looked up): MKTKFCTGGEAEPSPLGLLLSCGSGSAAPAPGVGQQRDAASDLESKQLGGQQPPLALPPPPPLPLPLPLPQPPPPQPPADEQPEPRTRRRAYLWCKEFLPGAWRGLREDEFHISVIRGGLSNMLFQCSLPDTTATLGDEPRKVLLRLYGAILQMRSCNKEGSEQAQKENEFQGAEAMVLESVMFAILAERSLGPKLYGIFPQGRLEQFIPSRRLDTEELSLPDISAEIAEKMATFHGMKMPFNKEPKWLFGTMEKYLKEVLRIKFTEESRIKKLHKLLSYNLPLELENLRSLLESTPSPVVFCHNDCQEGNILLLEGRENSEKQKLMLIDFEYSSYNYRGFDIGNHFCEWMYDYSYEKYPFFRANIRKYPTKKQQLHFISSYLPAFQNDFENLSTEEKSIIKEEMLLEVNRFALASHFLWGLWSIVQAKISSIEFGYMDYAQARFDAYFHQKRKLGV
# Sequence of UniProt Q15417 (Q15417 whole entry, looked up): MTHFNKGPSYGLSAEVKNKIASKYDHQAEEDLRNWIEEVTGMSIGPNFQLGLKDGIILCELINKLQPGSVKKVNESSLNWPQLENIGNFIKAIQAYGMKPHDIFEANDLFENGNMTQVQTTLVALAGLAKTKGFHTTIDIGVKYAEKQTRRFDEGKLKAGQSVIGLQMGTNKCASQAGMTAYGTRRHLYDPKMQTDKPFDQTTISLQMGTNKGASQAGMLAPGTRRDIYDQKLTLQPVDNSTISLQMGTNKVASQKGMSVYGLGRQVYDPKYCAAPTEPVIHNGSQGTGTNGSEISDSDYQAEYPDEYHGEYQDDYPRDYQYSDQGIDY
# Sequence of UniProt P21127 (P21127 whole entry, looked up): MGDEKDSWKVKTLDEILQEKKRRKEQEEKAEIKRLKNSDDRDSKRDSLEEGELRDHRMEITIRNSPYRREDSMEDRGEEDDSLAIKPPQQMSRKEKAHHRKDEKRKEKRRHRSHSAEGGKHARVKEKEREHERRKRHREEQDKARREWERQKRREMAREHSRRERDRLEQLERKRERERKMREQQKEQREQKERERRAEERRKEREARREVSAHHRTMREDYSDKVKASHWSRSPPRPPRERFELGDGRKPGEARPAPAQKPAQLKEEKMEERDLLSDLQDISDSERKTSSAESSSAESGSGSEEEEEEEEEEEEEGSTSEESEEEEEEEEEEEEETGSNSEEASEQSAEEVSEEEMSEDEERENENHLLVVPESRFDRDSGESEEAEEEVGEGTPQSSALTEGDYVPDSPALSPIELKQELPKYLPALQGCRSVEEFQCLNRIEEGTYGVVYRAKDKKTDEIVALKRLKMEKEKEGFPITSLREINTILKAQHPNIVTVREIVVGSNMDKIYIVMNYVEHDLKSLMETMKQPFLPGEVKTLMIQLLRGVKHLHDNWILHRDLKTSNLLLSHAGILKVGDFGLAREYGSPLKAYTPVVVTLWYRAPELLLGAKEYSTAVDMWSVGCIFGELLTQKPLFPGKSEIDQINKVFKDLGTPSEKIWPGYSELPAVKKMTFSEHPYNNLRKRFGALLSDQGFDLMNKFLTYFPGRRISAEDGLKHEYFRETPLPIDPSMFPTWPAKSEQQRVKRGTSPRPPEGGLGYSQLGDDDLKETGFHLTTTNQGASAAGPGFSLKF
# Sequence of UniProt O95273 (O95273 whole entry, looked up): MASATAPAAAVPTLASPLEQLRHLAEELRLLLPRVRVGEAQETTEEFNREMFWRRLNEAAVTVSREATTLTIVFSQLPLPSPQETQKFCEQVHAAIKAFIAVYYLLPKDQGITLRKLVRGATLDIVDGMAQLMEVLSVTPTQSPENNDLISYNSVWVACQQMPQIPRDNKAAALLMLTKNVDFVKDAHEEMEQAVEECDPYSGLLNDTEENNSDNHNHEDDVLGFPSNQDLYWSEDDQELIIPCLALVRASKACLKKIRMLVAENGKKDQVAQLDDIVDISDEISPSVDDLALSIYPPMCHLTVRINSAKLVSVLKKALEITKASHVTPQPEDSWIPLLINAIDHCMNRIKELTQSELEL
# Sequence of UniProt P51911 (P51911 whole entry, looked up): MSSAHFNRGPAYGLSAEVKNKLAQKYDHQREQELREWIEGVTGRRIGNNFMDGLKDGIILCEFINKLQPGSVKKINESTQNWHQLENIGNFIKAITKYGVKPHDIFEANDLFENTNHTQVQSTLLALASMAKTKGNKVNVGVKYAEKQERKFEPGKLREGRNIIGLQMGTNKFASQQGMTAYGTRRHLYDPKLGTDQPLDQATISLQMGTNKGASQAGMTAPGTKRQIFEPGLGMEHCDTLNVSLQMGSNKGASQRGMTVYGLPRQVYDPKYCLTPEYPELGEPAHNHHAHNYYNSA
# Sequence of UniProt Q14061 (Q14061 whole entry, looked up): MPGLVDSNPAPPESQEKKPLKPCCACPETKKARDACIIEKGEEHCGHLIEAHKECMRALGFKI
Target,log2 fold change (erlotinib),log2 fold change [1],log2 fold change [2],log2 fold change [3],log2 fold change [4],log2 fold change [5],log2 fold change [6],log2 fold change [7],log2 fold change [8],log2 fold change [9]
CNN3 (UniProt Q15417),0.013,0.158,0.064,-0.088,0.054,0.056,0.016,0.041,-0.116,–
CLN8 (UniProt Q9UBY8),0.012,0.198,–,0.01,0.212,0.099,-0.06,0.003,-0.171,-0.208
CBX1 (UniProt P83916),0.025,-0.044,0.022,0.072,0.004,0.089,-0.026,-0.007,-0.027,-0.055
CCNDBP1 (UniProt O95273),0.009,0.191,–,0.105,-0.011,0.034,-0.122,-0.086,-0.068,0.076
CD84 (UniProt Q9UIB8),0.131,0.052,-0.027,0.099,0.01,–,0.033,-0.032,0.111,–
CDCA2 (UniProt Q69YH5),0.519 (active),-0.46,0.043,-0.333,0.048,–,-0.033,-0.082,0.256,-0.002
C15orf41 (UniProt Q9Y2V0),0.02,0.017,0.002,-0.033,-0.018,–,-0.098,0.115,0.075,0.001
CNOT4 isoform 9 (UniProt O95628),-0.011,-0.022,–,0.047,0.089,0.018,0.245,0.175,0.455,0.053
CDK11B (UniProt P21127),0.044,0.006,-0.139,0.063,0.035,-0.033,-0.049,-0.033,-0.058,-0.042
COX7C (UniProt P15954),-0.006,0.134,0.209,0.154,-0.174,0.073,0.27,-0.003,0.047,0.08
CDK5 (UniProt Q00535),-0.02,-0.009,0.041,-0.008,-0.014,0.052,–,0.017,0.038,-0.02
CCDC82 (UniProt Q8N4S0),-0.08,0.035,0.011,-0.026,-0.01,0.046,-0.092,-0.004,0.022,-0.022
CENPE (UniProt Q02224),0.268,0.525,–,-0.096,-0.875 (active),0.098,0.444,0.011,0.032,0.072
CASTOR2 (UniProt A6NHX0),-0.026,0.117,0.013,0.018,-0.031,0.017,-0.017,-0.065,-0.002,0.029
COX17 (UniProt Q14061),-0.032,-0.064,0.375,-0.009,0.035,–,0.404,-0.117,0,0.207
CDC42BPA isoform 6 (UniProt Q5VT25),-0.081,0.115,-0.022,0.008,-0.337,-0.011,0.073,-0.03,-0.396,0.03
C19orf54 (UniProt Q5BKX5),-0.094,-0.054,0.024,0.008,-0.005,–,0.026,-0.027,-0.543 (active),-0.024

Target,log2 fold change (erlotinib),log2 fold change [1],log2 fold change [2],log2 fold change [3],log2 fold change [4],log2 fold change [5],log2 fold change [6],log2 fold change [7],log2 fold change [8],log2 fold change [9]
CLASP2 (UniProt O75122),0.089,-0.078,–,0.082,-0.211,0.133,-0.106,–,–,0.286
CORO2A (UniProt Q92828),-0.035,0.064,–,-0.011,-0.001,0.127,-0.042,0.034,0.031,0.138
CRMP1 isoform 2 (UniProt Q14194),-0.1,-0.273,–,0.009,0.101,-0.011,-0.037,0.088,-0.014,–
CDK8 (UniProt P49336),-0.098,-0.094,-0.161,0.028,-0.023,0.102,0.287,-0.044,0.034,-0.087
CLASP2 isoform 3 (UniProt O75122),0.014,0.136,0.066,0.032,0.081,-0.013,0.006,-0.063,0.041,-0.01
CMTM3 (UniProt Q96MX0),0.032,-0.055,0.166,-0.044,0.034,0.066,-0.007,0.002,0.051,–
CDK19 (UniProt Q9BWU1),-0.2,-0.116,0.053,0.268,0.111,–,0.099,0.003,0.021,-0.167
CA8 (UniProt P35219),-0.045,0.051,0.092,-0.017,0.054,0.019,-0.02,-0.054,0.011,0.118
COG2 (UniProt Q14746),-0.082,-0.367,0.012,-0.026,0.478,–,-0.137,0.257,-0.065,-0.223
COX7B (UniProt P24311),-0.022,0.058,0.109,0.006,-0.081,0.057,-0.009,0.085,0.016,–
CHKA (UniProt P35790),0.012,-0.008,0.036,-0.018,0.001,-0.119,-0.188,0.005,-0.021,0.069
CLN5 (UniProt O75503),0.146,-0.049,0.063,0.103,0.023,0.016,0.15,-0.02,-0.285,–
CRTC1 isoform 2 (UniProt Q6UUV9),0.007,0.07,-0.228,0.068,0.185,-0.052,-0.051,-0.053,0.021,-0.229
CDK17 isoform 2 (UniProt Q00537),0.086,0.008,0.059,-0.075,-0.123,-0.081,0.064,–,–,–
CNN1 (UniProt P51911),–,0.062,0.055,–,0.063,–,0.041,-0.129,0.118,–
CASP7 isoform 3 (UniProt P55210),0.133,–,-0.105,0.217,–,0.118,–,–,–,–
